Screening results: PubChem, National Center for Advancing Translational Sciences (NCATS)
An excerpt weighted towards active compounds, which were near 6.5% of everything screened.
FMDV inh: High Throughput Screening for Foot and Mouth Disease Virus Antivirals; FMDV antiviral cell-based qHTS; Potency, µM (highest dose often 57.9 µM), for inactives: at the top dose activity change, negative = inhibition, usual class: inhibitors; 410,000 tested, 1.2% active; calls by dose curve; tested in HEK293T cells; further: read-out not given here; potency means the concentration at half of the fitted maximal effect; nearly all actives have a fitted effect of over 45% in size
Lassa entry inh: qHTS for Inhibitors of binding or entry into cells for Lassa Virus; Lassa virus pseudotype entry inhibition, cell reporter; Potency, µM (highest dose often 37.9 µM), inactives show top-dose activity change, negative = inhibition, most hits filed as inhibitors; 300,000 tested, 1.2% active; AID 540256, 2011; calls by dose curve; tested in HEK293 cells; further: potency means the concentration at half of the fitted maximal effect; nearly all actives have a fitted effect of over 50% in size
VACV Venus inh: qHTS for Stage-Specific Inhibitors of Vaccinia Orthopoxvirus: Venus Reporter Primary qHTS; Vaccinia virus Venus reporter expression, fluorescence; Potency, µM (titrated, usually from 36.5 µM), inactives show top-dose activity change, negative = inhibition, usual class: inhibitors; 330,000 tested, 0.46% active; calls by dose curve; tested in A549 cells; further: potency means the concentration at half of the fitted maximal effect; nearly all actives have a fitted effect of over 30% in size
Marburg entry inh: qHTS for inhibitors of binding or entry into cells for Marburg Virus | 300,000 tested, 1.8% active | Marburg virus pseudotyped entry inhibition, cell reporter | Potency, µM (highest dose often 37.8 µM), inactives show at the top dose activity change, negative = inhibition, most hits filed as inhibitors; calls by dose curve; tested in HEK293 cells; further: potency means the concentration at half of the fitted maximal effect
VACV mCherry inh: qHTS for Stage-Specific Inhibitors of Vaccinia Orthopoxvirus: mCherry Reporter Primary qHTS | Vaccinia virus mCherry reporter infection, fluorescence | Potency, µM (doses to about 36.5 µM), inactives show at the highest dose activity change, negative = inhibition, usual class: inhibitors | 310,000 tested, 0.63% active; calls by dose curve; tested in A549 cells; further: potency means the concentration at half of the fitted maximal effect; nearly all actives have a fitted effect of over 35% in size
HCMV antiviral: qHTS Assay for inhibitors of the human cytomegalovirus (HCMV). HFF cells, HCMV-luciferase reporter, 72 h; active compounds read low. activity change, negative = inhibition, % at 57.5 µM. 410,000 tested, 4.5% active. AID 1259415, 2018; in the data active means activity change below about -60%; inconclusive means no clear call, values can overlap the other calls; inactive means above about -39%
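Human foreskin fibroblasts infected with luciferase-reporter HCMV at MOI 1 PFU/cell, compounds at two doses. Luciferase measured 72 h post infection; normalized to buffer-only basal and Salinomycin (10uM) controls.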
Starred values were filed as active, the others as inactive; [ ] = remark or other dose. On the % scale 0 is the no-effect control and ±100 the full control effect.

What do the screens show for `CCc1cccc2c(C(=O)CN3C(=O)NC4(CCCCCC4)C3=O)c[nH]c12`?
FMDV inh: 36.2%; Lassa entry inh: inconclusive; VACV Venus inh: inconclusive; Marburg entry inh: inconclusive; VACV mCherry inh: -12.2%; HCMV antiviral: -86.6*

How did COC(=O)C1=COC(C)C2CN3CCc4c([nH]c5ccccc45)C3CC12 (stereo unspecified) do in these assays?
FMDV inh: -13.0%; VACV Venus inh: 17.7%; VACV mCherry inh: -2.8%

Results for O=C(N/N=C/C=C/c1ccccc1[N+](=O)[O-])c1cccs1 ?
FMDV inh: 21.0%; Lassa entry inh: 8.8%; VACV Venus inh: -16.6%; Marburg entry inh: inconclusive; VACV mCherry inh: -1.9%; HCMV antiviral: inconclusive

What do the screens show for `COc1ccc(-n2nnnc2C2CCN(S(=O)(=O)c3cc(Cl)ccc3OC)CC2)cc1`?
FMDV inh: inconclusive; Lassa entry inh: -8.3%[46.1 µM]; VACV Venus inh: inconclusive; Marburg entry inh: inconclusive; VACV mCherry inh: -28.6%; HCMV antiviral: -78.2*

Results for Cc1nnc(NC(=O)c2sc3ccccc3c2Cl)s1 ?
FMDV inh: -69.0%; Lassa entry inh: 11.6µM*; VACV Venus inh: -28.8%; Marburg entry inh: inconclusive; VACV mCherry inh: -5.3%; HCMV antiviral: 18.7

What do the screens show for `C[C@@H]1C=CCC(=O)N[C@@H](c2ccc3ccccc3c2)[C@H](C)C=CCC(=O)N[C@@H]1c1ccc2ccccc2c1`?
Marburg entry inh: 2.66µM*

What do the screens show for `c1ccc(Nc2cc(-c3ccoc3)ncn2)cc1`?
FMDV inh: 18.3%

What do the screens show for `CN(C)c1ccc(/C=N/n2c(C3CCCCC3)n[nH]c2=S)cc1`?
FMDV inh: -14.7%; Lassa entry inh: inconclusive; VACV Venus inh: -26.5%; Marburg entry inh: 2.24µM*; VACV mCherry inh: -4.1%; HCMV antiviral: -10.7

What do the screens show for `O=[N+]([O-])c1ccc(Sc2ccccn2)nc1`?
FMDV inh: -1.9%; Lassa entry inh: 11.4%[46.1 µM]; VACV Venus inh: inconclusive; Marburg entry inh: -1.4%[46.1 µM]; VACV mCherry inh: inconclusive; HCMV antiviral: 20.1

How did C=CCNC(=S)NNc1nc2c(c(=O)[nH]1)C1(CCCC1)Cc1ccccc1-2 do in these assays?
FMDV inh: 26.2%; HCMV antiviral: 1.5

Results for O=C1c2ccccc2NC(c2ccc(-c3cccc([N+](=O)[O-])c3)o2)N1O (stereo unspecified) ?
FMDV inh: -13.2%; Lassa entry inh: inconclusive; VACV Venus inh: inconclusive; Marburg entry inh: inconclusive; VACV mCherry inh: 12.6µM*; HCMV antiviral: -78.7*

Results for Cc1ccccc1OC(C)C(=O)NCCNC(=O)C(C)Oc1ccccc1C (stereo unspecified) ?
VACV Venus inh: -5.8%; VACV mCherry inh: -14.4%

What do the screens show for `O=C(NCCc1nnc2n1CCN(CC1CC=CCC1)CC2)c1ccc(F)cc1` (stereo unspecified)?
FMDV inh: -12.0%; VACV Venus inh: -14.0%; VACV mCherry inh: inactive

Results for COC(=O)/C(C#N)=C/c1c(N2CCN(c3ccccc3)CC2)nc2ccccn2c1=O ?
FMDV inh: 10.9%; Lassa entry inh: 17.5%[46.1 µM]; VACV Venus inh: -4.9%; Marburg entry inh: -29.1%[46.1 µM]; VACV mCherry inh: -4.1%

What do the screens show for `COc1ccccc1CNC(=O)COC(=O)C1=COCCO1`?
FMDV inh: -5.6%; Lassa entry inh: -3.8%; VACV Venus inh: 0.0%; Marburg entry inh: 21.4%; VACV mCherry inh: inactive; HCMV antiviral: -21.8

What do the screens show for `O=C(O)c1ccccc1NC(=O)c1ccccc1Nc1ccccc1`?
FMDV inh: -24.4%; HCMV antiviral: -69.8*

How did CCC(C)C(=O)Nc1nc(-c2ccc3c(c2)NC(=O)CO3)cs1 (stereo unspecified) do in these assays?
FMDV inh: -18.6%; Lassa entry inh: -2.4%; Marburg entry inh: inconclusive; HCMV antiviral: 65.7

What do the screens show for `O=C(CCCN1C(=O)/C(=C/c2cccs2)SC1=S)Nc1cccnc1`?
FMDV inh: -9.1%; Lassa entry inh: inconclusive; VACV Venus inh: -6.7%; Marburg entry inh: inconclusive; VACV mCherry inh: -4.5%; HCMV antiviral: -98.1*

Results for O=C1C=C(c2cccs2)C[C@H](c2ccccc2)[C@H]1n1nnc([N+](=O)[O-])n1 ?
FMDV inh: -1.9%; Lassa entry inh: inconclusive; VACV Venus inh: inconclusive; Marburg entry inh: 1.26µM*; VACV mCherry inh: inconclusive; HCMV antiviral: -80.2*

How did O=C(Nc1ccc(F)cc1)N(Cc1ccco1)Cc1cc2cc3c(cc2[nH]c1=O)OCO3 do in these assays?
FMDV inh: inconclusive; Lassa entry inh: -4.7%; VACV Venus inh: inconclusive; Marburg entry inh: 17.8µM*; HCMV antiviral: inconclusive

What do the screens show for `Cc1ccc(CSCC(=O)N/N=C/c2ccc(OCC(=O)Nc3ccc(C)cc3)cc2)cc1`?
FMDV inh: inconclusive; Lassa entry inh: inconclusive; VACV Venus inh: -11.6%; Marburg entry inh: -11.9%; VACV mCherry inh: -19.3%; HCMV antiviral: 1.4

What do the screens show for `Cc1cc(C(F)(F)F)nc(SCC(=O)Nc2ccccc2)n1`?
FMDV inh: -19.2%; Lassa entry inh: 16.5%; Marburg entry inh: 22.9%; HCMV antiviral: -9.5

How did CCCCCCCCN1[C@@H](CC(=O)OC)c2ccc(/C=C/C(=O)OC)cc2S1(=O)=O do in these assays?
VACV Venus inh: -19.5%; VACV mCherry inh: -3.6%

Results for Cc1ccc(NC(=O)N(C2CCCCC2)C(C)c2cccnc2)cc1C (stereo unspecified) ?
FMDV inh: -4.1%; VACV Venus inh: -11.0%; VACV mCherry inh: inactive; HCMV antiviral: -68.5*

Results for Cc1cccc(N/C(N)=N/c2nc(C)cc(C)n2)c1 ?
FMDV inh: -18.8%; Lassa entry inh: -0.1%; VACV Venus inh: -18.6%; Marburg entry inh: inconclusive; VACV mCherry inh: inconclusive; HCMV antiviral: 29.3

Results for COc1ccc(OCC(=O)Nc2ccc(C)cc2)cc1 ?
FMDV inh: 31.3%; Lassa entry inh: -10.8%; Marburg entry inh: -3.1%; HCMV antiviral: -96.6*

Results for CCOC(=O)c1ccc(NS(=O)(=O)c2cc3c4c(c2)CCN4C(=O)CC3)cc1 ?
FMDV inh: 21.2%; Lassa entry inh: inconclusive; VACV Venus inh: -18.8%; Marburg entry inh: -7.3%; VACV mCherry inh: -2.0%; HCMV antiviral: -81.0*

What do the screens show for `Cc1[nH]c(C)c(S(=O)(=O)NCc2ccc(OC(C)C)cc2)c1C(=O)N1CCCC1`?
FMDV inh: 9.3%; VACV Venus inh: -11.4%[7.34 µM]; VACV mCherry inh: -11.0%[7.34 µM]; HCMV antiviral: -30.8

How did CCc1ccc(OCCOCC(O)CN2CCN(Cc3ccc(Cl)cc3)CC2)cc1 (stereo unspecified) do in these assays?
FMDV inh: -6.5%; Lassa entry inh: inconclusive; VACV Venus inh: -24.8%; Marburg entry inh: inconclusive; VACV mCherry inh: -6.6%; HCMV antiviral: -29.5

How did O=C(NCc1cc(C(F)(F)F)ccc1Cl)c1cccc2c1C(=O)c1ccc(N3CCOCC3)cc1S2(=O)=O do in these assays?
FMDV inh: inconclusive; VACV Venus inh: 10µM*; VACV mCherry inh: -28.1%; HCMV antiviral: -10.6
